LASV entry inh: blocks Lassa virus binding or cell entry; Lassa virus pseudotyped entry inhibition, cell-based qHTS; hit rate 4.1% among 18,000; Potency, µM (titrated, usually from 49.2 µM), hits mostly inhibitors
MARV entry inh: Marburg virus entry inhibition. Potency, µM (highest dose often 49.2 µM), actives largely listed as inhibitors. AID 720532. Marburg virus pseudotype entry/binding inhibition, cell-based. hit rate 6.5% among 18,000
Each line names hits and unclear results; the compound was inactive in the other large screens; ! = not confirmed by another sample. Sampled rows, rich in hits. Any-hit rate of the full collection: about 8%. Calls follow the shape of the full dose curve; tested in HEK293 cells.

COC(=O)c1c(C(=O)OC)c2c3cc(OC)c(OC)cc3ccn2c1C(=O)OC	none (no result: LASV entry inh)
CCCCCCCCNS(=O)(=O)CCNCCc1ccccc1	none
COc1c2c(cc3c1OCO3)C13C=CC(OC)CC1N(C2)CC3O (stereo not given)	none
CCCCCCCCCCCCC[N+](C)(C)Cc1ccccc1	LASV entry inh 18µM, MARV entry inh 8.9µM
c1ccc(N2CCN(CCCOc3ccc4c(c3)OCO4)CC2)cc1	none
Cc1ccc2[nH]c3c(c2c1)CN(C(=O)CC1(c2ccccc2)CC(=O)N(Cc2cccnc2)C1=O)CC3 (stereo not given)	none
C[C@H]1CC[C@H]2C(=O)N(Cc3cccc([N+](=O)[O-])c3)C[C@H](O)CN2[C@H]1c1cccc(Br)c1	none
CN(CCc1ccc(Cl)c(Cl)c1)CCN1CCCC1	LASV entry inh 32µM, MARV entry inh 8.9µM
C=C1C(=C/C=C2\CCC[C@]3(C)[C@@H]([C@H](C)CCCC(C)C)CC[C@@H]23)C[C@@H](O)C[C@@H]1O	LASV entry inh 15.8µM
CC(C)[C@@H](OCc1ccccc1)[C@H](C)C=NOC[C@@H](O)COCc1ccco1	none
Nc1nc(Cl)nc2c1ncn2[C@@H]1O[C@H](CO)[C@@H](O)[C@@H]1F	LASV entry inh inconclusive, MARV entry inh 2.5µM
CC[C@@H]1CN2CCc3cc(OC)c(OC)cc3[C@H]2C[C@@H]1C[C@H]1NCCc2cc(OC)c(OC)cc21	LASV entry inh 0.32µM, MARV entry inh inconclusive
CC(=O)C1=C(C)N(Cc2ccccc2)C(=O)NC1c1cccc(C(F)(F)F)c1 (stereo not given)	none
NCCCCCCNS(=O)(=O)c1cccc2ccccc12	LASV entry inh inconclusive
CCOC(=O)C1=C(C)NC(C)=C(C(=O)OC)C1c1cccc([N+](=O)[O-])c1 (stereo not given)	LASV entry inh inconclusive, MARV entry inh 14µM!
CCN1C(=NCc2cccc(Cl)c2)NC(c2cccc(C(F)(F)F)c2)C(C(=O)OC)=C1C (stereo not given)	LASV entry inh inconclusive
CCOC(=O)CN1C(=O)NC(c2cccc(F)c2)C(C(C)=O)=C1C (stereo not given)	none
CCCCCCCCOc1ccc(C(=O)c2ccccc2)c(O)c1	none
O=C(Nc1ccc([N+](=O)[O-])cc1Cl)c1cc(Cl)ccc1O	LASV entry inh 1.1µM, MARV entry inh 5µM!
CN(CCc1ccc(Cl)c(Cl)c1)[C@@H]1CCCC[C@@H]1N1CCCC1	LASV entry inh inconclusive, MARV entry inh 7.9µM
C#C[C@]1(O)CC[C@H]2[C@@H]3CCC4=CCCC[C@@H]4[C@H]3C(=C)C[C@@]21CC	none
COC(=O)C1=C(C(=O)OC)[C@@H]2N(Cc3ccccc3)c3ccccc3[C@@]23C[C@@H](C(=O)OC)N(C(=O)NCCBr)C3=N1	none
CCOC(=O)NN=C1C[C@@H](O)[C@@H](O)[C@@H]2[C@H]3C(=O)N(Cc4ccccc4)C(=O)[C@@H]3CC[C@@H]12	none
N#Cc1cccc(-c2nc(N3CCNCC3)c3ccccc3n2)c1	MARV entry inh 16µM
CNC(=O)c1cccc(C#Cc2cncnc2Nc2ccc(OCc3cccc(F)c3)c(Cl)c2)c1	MARV entry inh 2.5µM (no result: LASV entry inh)
COc1cccc([C@H]2NC(=O)C[C@@H]3C[C@@H](C)[C@@H](c4cccc(OC)c4)N3C(=O)C=CC[C@@H]2C)c1	none
CC(C)=CCCC1(C)C=Cc2c(O)c3c(c(CC=C(C)C)c2O1)OC12C(=CC4CC1C(C)(C)OC2(C/C=C(/C)C(=O)O)C4O)C3=O (stereo not given)	LASV entry inh 4.5µM, MARV entry inh 3.5µM
COc1cc2c(cc1OC)[C@@H]1O[C@](CCCCN3C(=O)c4ccccc4C3=O)(C2)Oc2c1c(=O)oc1ccccc21	none
CN1CCC(OC(=O)C(Oc2ccc(Cl)cc2)Oc2ccc(Cl)cc2)CC1	none
Cc1cc2c(c(=O)n1Cc1ccccc1)[C@H]1O[C@](CCCCN3C(=O)c4ccccc4C3=O)(Cc3c1ccc1ccccc31)O2	none
Cc1noc(C)c1-c1nc(N2CCNCC2)c2ccccc2n1	MARV entry inh inconclusive
CS(=O)(=O)Nc1ccc(-c2ccc3c(NC(=O)C4CC4)n[nH]c3c2)cc1	none
COC1=CC2C(=O)C(C(c3ccccc3)C2C)C1(C)O (stereo not given)	none
C(=C\c1nc(-c2ccccc2)oc1Nc1ccc2ccccc2c1)/c1ccccc1	none
CCC(=O)O[C@]1(c2ccccc2)CCN(C)C[C@H]1C	none
CC(C)N=C(N)/N=C(\N)Nc1ccc(Cl)cc1	none
OCCN1CCN(CC/C=C2/c3ccccc3Sc3ccc(C(F)(F)F)cc32)CC1	LASV entry inh 12.6µM, MARV entry inh 5.62µM
OCCN1CCN(CCCN2c3ccccc3Sc3ccc(C(F)(F)F)cc32)CC1	LASV entry inh 15.8µM!, MARV entry inh 7.08µM
CC(C)=CCCC(C)=CCON=C1C[C@@H](O)[C@@H](O)[C@@H]2[C@H]3C(=O)N(C[C@@H]4CCCO4)C(=O)[C@@H]3CC[C@H]12	none
OC[C@@H](O)[C@H]1O[C@@H]2O[C@@H](C(Cl)(Cl)Cl)O[C@@H]2[C@H]1O	none
CC(NN)c1ccccc1 (stereo not given)	none
Clc1ccccc1-c1nc(N2CCNCC2)c2ccccc2n1	MARV entry inh inconclusive
COc1cc(C=C2CCC/C(=C\c3ccc(O)c(OC)c3)C2=O)ccc1O	LASV entry inh 32µM, MARV entry inh inconclusive
C=CCCN(Cc1ccc(C)cc1)S(=O)(=O)C=C	none
COC(=O)N1C2=C(c3ccccc3[C@@H]1CC(=O)O)[C@@H]1O[C@@H](C2)c2ccccc21	MARV entry inh inconclusive
COCCN1C(=NCCc2cccnc2)NC(c2ccccc2)C(C(=O)OC)=C1C (stereo not given)	LASV entry inh inconclusive
COCCOC(=O)C1=C(C)NC(C)=C(C(=O)OC/C=C/c2ccccc2)C1c1cccc([N+](=O)[O-])c1 (stereo not given)	LASV entry inh 13µM, MARV entry inh 6.3µM
O=C(c1ccc(Cn2cnnn2)cc1)N1CCOc2ccc(C(O)C3CCCCC3)cc2C1 (stereo not given)	LASV entry inh inconclusive
COc1cc2c(cc1OC)[C@@H]1O[C@](CCCCN3C(=O)c4ccccc4C3=O)(C2)OC2=C1C(=O)CC(C)(C)C2	none
Fc1cccc(COc2ccc(Nc3ncnc4sc(-c5ccco5)cc34)cc2Cl)c1	MARV entry inh inconclusive
CC[C@@H]1CN2CCc3cc(OC)c(OC)cc3[C@@H]2C[C@@H]1C[C@H]1NCCc2cc(OC)c(OC)cc21	LASV entry inh 5.6e-05µM, MARV entry inh inconclusive
COc1cccc([C@@H]2[C@@H](C)CC[C@@H]3C(=O)NC[C@H](O)CN32)c1	none
CC(C)C[C@@H](C=O)NC(=O)[C@H](CC(C)C)NC(=O)[C@H](CC(C)C)NC(=O)OCc1ccccc1	LASV entry inh 3.5µM, MARV entry inh inconclusive
CC1(C)CC(=O)C2=C(C1)O[C@@]1(CCCCN3C(=O)c4ccccc4C3=O)Cc3ccccc3[C@H]2O1	none
C=CCOC(=O)N[C@@H](c1coc2ccccc2c1=O)[C@@H](C)C=CCC(=O)OC	none
COC(=O)C1=C(C)N(CCC(C)O[Si](C)(C)C(C)(C)C)C(=O)N(C(C)=O)C1c1ccccc1 (stereo not given)	none
c1ccc2nc3ccccc3cc2c1	MARV entry inh inconclusive
COc1cccc(-c2c[nH]c3c(NN=Cc4ccncc4)ncnc23)c1	MARV entry inh inconclusive
C[C@@H](NCCCc1cccc(C(F)(F)F)c1)c1cccc2ccccc12	LASV entry inh 16µM, MARV entry inh 6.3µM
CSC[C@H]1CN(CCc2ccccc2)C(=O)[C@H]1CC(=O)Nc1ccccc1	none
COC(=O)C1=C(C)NC(C)=C(C(=O)O[C@@H]2CCCN(Cc3ccccc3)C2)[C@@H]1c1cccc([N+](=O)[O-])c1	LASV entry inh inconclusive, MARV entry inh 14µM
O=C(c1n[nH]c2c1CCCC2)N1CCOc2ccc(C(O)C3CCCCC3)cc2C1 (stereo not given)	LASV entry inh 8.9µM, MARV entry inh 11µM

Screening results (PubChem)
